Assay results taken from PubChem BioAssay (NCI).
About 83,000 compounds went through this panel and 20% of them were active in at least one assay; those are over-represented in the sample as a whole.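 Cell lines were cultured in 96-well plates, exposed to a single compound concentration, and assessed for percent growth 48 hours later.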 Activity calls are given as the source filed them.

System: TK-10 renal
Assay: NCI-60 one-dose screen, 48 h (100 = growth as untreated, 0 = no growth, -100 = all killed)
Settings: 10 µM unless noted
Procedure: Growth inhibition of the TK-10 human tumor cell line is measured as a screen for anti-cancer activity. Cells are grown in 96 well plates and exposed to the test compound for 48 hours. Compounds are tested at a single concentration, which is 10^-5 M for most compounds. The reported endpoint is percent growth (GI% or GIPRCNT), where numbers from 0 - 100% represent growth inhibition, and numbers from -100% - 0 represent cell death. For example, a value of 40 represents 60% growth inhibition. A value of 0 means no net growth occurred over the course of the experiment. A value of -40 indicates 40% of cells at the beginning of the experiment died by the end of the experiment. A value of -100 means all cells are dead at the end of the experiment.
NCI-60 Human Tumor Cell Lines Screen was performed using the standard one-dose NCI protocol, which is described in more detail at https://dtp.cancer.gov/discovery_development/nci-60/default.htm.
Compounds with GIPRCNT values below 10 were considered active. Activity score was based on GIPRCNT using the following formula: […]
Score is 0 for GIPRCNT values of 100 or above, 50 for GIPRCNT values of 0, and 100 for GIPRCNT values of -100.

Structure (SMILES) | growth
COc1cccc(C2=NN3C(C2)c2cc(Br)cc(OC)c2OC32CCN(Cc3ccccc3)CC2)c1 (stereo not given) | 108% (inactive)
O=C1Nc2c(ccc(Cl)c2Cl)/C1=C\c1ccc(C(F)(F)F)cc1 | 96.4% (inactive)
CSc1ccc(-c2n[nH]nc2-c2cc3ccccc3s2)cc1 | 84.2% (inactive)
O=C(Oc1cccnc1)c1ccsc1Nc1ccnc(C(F)(F)F)c1 | 94.8% (inactive)
COc1ccc(C2Nc3c(c(C(C)(C)C)nn3-c3ccccc3)C(=O)CS2)cc1 (stereo not given) | 100% (inactive)
CN1CCN(c2nc(NCCCCNc3ccnc4cc(Cl)ccc34)c3ccccc3n2)CC1 | 73% (inactive)
O=C(O)c1ccc(NC(=O)c2ccc(-c3cccc([N+](=O)[O-])c3)o2)cc1 | 102% (inactive)
COc1ccc(-c2cc(Nc3ccnc(N4CCOCC4)n3)on2)cc1 | 69.1% (inactive)
O=c1cc(/C(=C2/C=CC=N2)c2ccc[nH]2)c2cc(Cl)ccc2o1 | 63% (inactive)
Cc1cc(C)nc(SC2=C(Nc3ccc(C)c(Cl)c3)C(=O)N(Cc3ccccc3)C2=O)n1 | 84.8% [30 µM] (inactive)
COc1ccccc1Nc1nc(-c2cc3cccc(C(F)(F)F)c3oc2=O)cs1 | 67.9% (inactive)
COc1cc2c(cc1-c1c(C)noc1C)ncc1nc(C3CCCCC3)n([C@H](C)COC(F)F)c12 | 33.2% (inactive)
Cc1cc(N2CCCC2)nc(NC2CCCC(Nc3ccnc4cc(Cl)ccc34)C2)n1 (stereo not given) | -74.5% (active)
O=c1oc2c(C(F)(F)F)cccc2cc1-c1csc(Nc2ccc(OCCF)cc2)n1 | 59.7% (inactive)
Cc1cc(N2CCSCC2)nc(NC2CCCC(Nc3ccnc4cc(Cl)ccc34)C2)n1 (stereo not given) | -57.9% (active)
O=C(Cc1ccccc1Nc1c(Cl)cccc1Cl)NN1C(=O)/C(=C/c2ccc(Br)cc2)SC1=S | 107% (inactive)
CC1=C/C(=C(\c2ccc(N(C)C)cc2)c2ccc([N+](C)(C)C)cc2)C=CC1=[N+](C)C | 90% (inactive)
COc1ccc(Nc2c3c4c(cccc4[nH]c2=O)C(=O)c2ccccc2-3)cc1 | 28.6% (inactive)
FC(F)(F)c1nc2c(NCc3ccc(-c4ccccc4)cc3)cccc2[nH]1 | 79.2% (inactive)
O=C(/C=C/c1cc(CN2CCOCC2)c(O)c2ncccc12)c1cc(CN2CCOCC2)c(O)c2ncccc12 | 22.1% (inactive)

Structure (SMILES) | growth
C#Cc1cccc(NC(=O)c2ccccc2NC(=O)CCl)c1 | 91% [8.25 µM] (inactive)
COc1ccc(-c2cc(NC(=O)Nc3ccc4ncsc4c3)no2)cc1 | 104% (inactive)
COc1cc(C(=O)/C=C/c2cccnc2Nc2ccc(Cl)cc2)cc(OC)c1OC | -68.5% (active)
O=C(Cc1ccc(/C=C/C(=O)c2ncc[nH]2)cc1)Nc1ccccc1 | 49.1% (inactive)
C=CC(=O)Nc1cccc(-c2nc(SC)nc(NCCc3ccc(OC)c(OC)c3)c2C#N)c1 | 82.4% (inactive)
COc1ccc(CN2c3ccccc3Sc3ccccc32)cc1O | 58.3% (inactive)
O=C1c2cccc3cccc(c23)C(=O)N1CCCCN1CCN(CCCCOc2ccc(-c3nc4ccc(N5CCOCC5)cc4[nH]3)cc2)CC1 | 114% (inactive)
Cc1ccc2c(C(C[N+](=O)[O-])c3ccco3)c(-c3ccccc3)[nH]c2c1 (stereo not given) | 64.2% (inactive)
O=C(O)c1c(=O)cccc2ssc12 | 4.78% (active)
CC(C)C1=C[C@@]23CC[C@@H]4[C@](C)(CCC[C@@]4(C)C(=O)N4CCCNCC4)[C@H]2C[C@@H]1[C@H]1C(=O)CCC(=O)[C@H]13 | 104% (inactive)
Nc1n[nH]c2cc(F)c([C@@H]3Nc4ccc5[nH]ncc5c4[C@H]4C5CCC(C5)[C@@H]34)cc12 (stereo not given in full) | 52.5% (inactive)
COc1cccc2c1C(=O)c1c(O)c3c(c(O)c1C2=O)C[C@](O)(C(=O)CO)C[C@H]3O[C@@H]1C[C@@H](NC(=O)CCCN(C)C2(c3ccc(F)cc3)CC3CCC2C3)[C@H](O)[C@@H](C)O1 (stereo not given in full) | 54.6% (inactive)
O=C(N(c1ccccc1)c1ccccc1)n1ccc2nc(Cl)nc(Cl)c21 | 73.7% (inactive)
CCCOc1cc2ccccc2cc1C(=O)Nc1nc(N)c2c(ccc3nccc32)[nH]1 | -37.3% (active)
CCNC(=O)Oc1ccc(/C(=C(\C)c2ccc(Cl)cc2)c2ccc(OCCN3CCCCC3)cc2)cc1 | 83.7% (inactive)
O=C(/C=C/c1cccc([N+](=O)[O-])c1)c1ccc(O)c(CN2CCN(c3cc4c(cc3F)c(=O)c(C(=O)O)cn4C3CC3)CC2)c1 | 34.5% (inactive)
Cc1cc(C)nc(SC2=C(Nc3ccc(O)cc3)C(=O)N(Cc3ccccc3)C2=O)n1 | 110% [40 µM] (inactive)
O=C1C=CC(=O)N1c1ccc2c(c1)Cc1cc(F)ccc1-2 | 99% (inactive)
CN1CCN=C1c1ccc(NC(=O)c2ccc(C(=O)Nc3ccc(C4=NCCN4C)cc3)cc2)cc1 | 90.4% (inactive)
Nc1nc2ccc3[nH]ncc3c2c2c1CCCC2 | 4.7% (active)
